Assay outcomes deposited in PubChem by Paczesny and Yang Labs, IUPUI and University of Michigan.
ST2 inh: blocks human ST2 binding to IL-33; Q01638; AlphaLISA ST2-Fc/biotin-IL-33 interaction, 1 h; inhibition, % for hits at 17 µM; AID 1259354; hit rate 2.3% among 78,000; in the data active = inhibition above about 30%
Target sequence (Q01638 whole entry, looked up): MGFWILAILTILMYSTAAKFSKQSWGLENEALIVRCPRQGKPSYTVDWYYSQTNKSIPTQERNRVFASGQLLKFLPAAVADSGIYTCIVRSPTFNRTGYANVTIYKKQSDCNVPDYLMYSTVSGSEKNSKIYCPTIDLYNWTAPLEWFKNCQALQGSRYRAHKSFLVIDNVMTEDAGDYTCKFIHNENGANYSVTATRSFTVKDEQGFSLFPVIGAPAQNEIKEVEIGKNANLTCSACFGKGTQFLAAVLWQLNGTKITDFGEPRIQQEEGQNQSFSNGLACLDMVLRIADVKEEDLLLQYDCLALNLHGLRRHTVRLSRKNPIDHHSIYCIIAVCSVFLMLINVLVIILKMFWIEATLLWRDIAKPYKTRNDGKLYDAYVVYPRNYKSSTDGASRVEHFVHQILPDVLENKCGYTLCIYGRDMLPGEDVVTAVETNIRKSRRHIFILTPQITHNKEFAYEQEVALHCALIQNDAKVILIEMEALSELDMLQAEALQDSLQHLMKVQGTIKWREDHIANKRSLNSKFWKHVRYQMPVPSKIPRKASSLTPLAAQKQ
An asterisk follows results filed as active; i = inactive. Shown is part of a subset that was picked to be rich in hits.

SMILES	ST2 inh
COc1ccc(/C=N\OCc2cccc(Br)c2)cc1OC	i
COc1cc2c(cc1OC)C(C(=O)Nc1ccccn1)C1c3ccccc3CCN1C2=O (centres undefined)	i
Clc1ccc(-c2noc([C@@H]3Cc4nc[nH]c4CN3Cc3cccs3)n2)cc1	30%*
CCn1c2ccccc2c2nnc(SCC(=O)N3CCCc4ccccc43)nc21	i
O=c1[nH]c(CN2CCCC2)nc2c1C1(CCCC1)Cc1ccccc1-2	i
COc1ccc2c(c1)C(C)=CC(C)(C)N2	42%*
COc1cc(SC)ccc1C(=O)Nc1cccc(F)c1	i
CC(C)n1cc(C(=O)NCC2CCCCC2)c(=O)c(C(=O)N2CCN(C(=O)c3cccs3)CC2)c1	i
COc1ccc(-c2cc(C[C@H]3CNCC[C@H]3CC(=O)N3CCN(c4ccccc4)CC3)no2)cc1	i
CC(C)CCN1CC(C(=O)NC2CCCCC2)CC1=O (centres undefined)	i
NC(=O)CC[C@H](N)C(=O)O	i
COCCNC(=O)CN1C(=O)/C(=C\c2ccc(Cl)cc2)Sc2ccccc21	i
CC1CCCN(C(=O)CSc2nnc(-c3ccc(Cl)s3)o2)C1 (centres undefined)	i
O=C(Nc1nnc(N=Cc2ccc(F)cc2)s1)c1ccc(S(=O)(=O)N2CCOCC2)cc1	i
CCc1cccc(NC(=O)CCN2CCN(CC3CCN(C)CC3)CC2)c1	i
Cc1nn(C)c(C)c1-c1ccnc(NCC2COCCO2)n1 (centres undefined)	i
O=C(CSc1nnc2c(n1)[nH]c1ccccc12)c1ccc(Cl)cc1	32%*
COc1cc(/C=C/c2c([N+](=O)[O-])c(=O)n(C)c(=O)n2C)ccc1OCc1ccccc1	i
Cc1ccc(/C=C(\C#N)c2nc(-c3ccc(C)cc3)cs2)cc1	54%*
c1ccc(-c2nc[nH]c2-c2cccn2-c2cccnc2)cc1	i
Cc1cc(NC(=O)c2cccc(Cl)c2)nc2c1c(=O)oc1ccccc12	i
O=C1c2cccc3cccc(c23)C(=O)N1CC1CCN(CC(O)COc2ccc(Cl)cc2)CC1 (centres undefined)	i
Cc1cc(C)c(S(=O)(=O)N2CCOCC2)c(C)c1	i
O=C(Nc1ccc(Oc2ccccc2)cc1)C1CC1	i
Cc1cccc(CN(C)C2CCN(C)CC2)c1	i
SMILES	ST2 inh
COc1ccc(OC)c(CNc2nc(-c3nnc(-c4cccc(C)c4)o3)nc3ccccc23)c1	i
Cc1n[nH]c(C)c1S(=O)(=O)N1CCC(C(=O)Nc2nc3c(C)cccc3s2)CC1	i
Cc1ccccc1Cn1c(NCc2ccccc2)nc2c1c(=O)n(C)c(=O)n2C	i
Cn1c(=O)c(/C=C/c2ccc3ncccc3c2)nc2ccccc21	i
O=C(O)c1ccc2ccccc2n1	i
O=C1NN(c2ccc(Cl)c(Cl)c2)C(=O)/C1=C/c1ccc(-c2ccc3c(c2)C(=O)NC3=O)o1	i
CCOc1ccc(C2C(C#N)=C(N)Oc3n[nH]c(C)c32)cc1 (centres undefined)	i
Cc1n[nH]c(C)c1CCC(=O)N1CCc2c(nc(N(C)C)[nH]c2=O)C1	i
COc1ccc(/C=c2\sc3n(c2=O)CN(c2ccc4c(c2)OCO4)CN=3)cc1	31%*
Cc1cccc(N=C2NC(=O)/C(=C\c3ccco3)S2)c1	31%*
CCCCNc1ncnc2c1[nH]c1ccc(OC)cc12	i
O=c1[nH]c(/C=C/c2ccccc2)nc2sc3c(c12)CCCC3	i
Cc1ccc(C)n1-c1cccc(C(=O)O)c1	96%*
CCO[C@H]1[C@H](NC(=O)c2cccnc2)c2ccccc2C12CCN(C(=O)c1ocnc1C)CC2	i
O=C(C1CC1)N1CCc2cc(S(=O)(=O)N3CCN(Cc4ccccc4)CC3)ccc21	i
COc1ccccc1/C=C/C1=NC(=C\C(Cl)=C\c2ccccc2)/C(=O)O1	i
CN(C)c1ccc(-c2nc3c(=O)n(C)c4ccccc4c3o2)cc1	i
COc1cc(-c2ncccc2C(F)(F)F)cc(OC)c1OC	i
O=C(O)c1cc(-c2c[nH]c3ccccc23)n[nH]1	i
CC(C)CN1CCNC(=O)C1CC(=O)N1CCC(Cc2ccc(F)cc2)CC1 (centres undefined)	i
Cc1cc(C(=O)NC2CC(C)(C)NC(C)(C)C2)ccc1[N+](=O)[O-]	i
O=C(c1ccc(O)c([C@@H]2O[C@H](CO)[C@@H](O)[C@H](O)[C@H]2O)c1O)C(O)Cc1ccc(O)cc1 (some centres undefined)	i
COc1cc(C2Oc3ccccc3C=C2[N+](=O)[O-])ccc1OCc1ccccc1 (centres undefined)	46%*
c1ccc(OCCCn2ccnc2)cc1	i
O=[N+]([O-])c1ccc(C(=Nc2ccccc2)NO)cc1	i
SMILES	ST2 inh
CCCCCN1C(=O)C(=O)c2cc(Br)ccc21	46%*
CC1=NN(c2ccccc2)C(=O)/C1=C\c1ccccc1OCc1ccccc1	40%*
CN(C)c1ccc(C=C2c3cc([N+](=O)[O-])cc([N+](=O)[O-])c3-c3c2cc([N+](=O)[O-])cc3[N+](=O)[O-])cc1	42%*
CCc1ccc(NC(=O)c2ccc(N(Cc3ccccc3)S(C)(=O)=O)cc2)cc1	i
COc1cc(C(=O)N2N=C(c3ccccc3)CC2c2ccc(N(C)C)cc2)cc(OC)c1OC (centres undefined)	48%*
Cc1cc(Nc2ccccc2)nc(Nc2ccc(NC(=O)c3ccccc3Cl)cc2)n1	i
CCN(c1ccc(F)cc1)S(=O)(=O)c1ccc2c(c1)CCC(=O)N2	i
Cc1ccc(Nc2nc(-c3ccccc3)cs2)cc1	i
CCOc1ccc(-c2n[nH]c(C)c2Oc2ccccc2)c(O)c1	i
CC1CCN(CCCNC(=O)Cc2cn(C)c3ccccc23)CC1	i
CN(C)c1ccc(/C=c2\sc3nnc(-c4ccccc4Cl)n3c2=O)cc1	i
Cc1ccc(Cl)cc1NC(=O)c1ccccc1C(=O)Nc1cc(Cl)ccc1C	i
N#Cc1nc(COc2ccccc2F)oc1N1CCCC1	53%*
CCCCOc1ccc(/C=c2\sc3ncnn3c2=O)cc1OC	i
Nc1cc(=O)[nH]c2nnc(SCCc3ccccc3)n12	i
CC(C)c1ccc(NC(=O)[C@@H]2C[C@@H]2c2ccccc2)cc1	i
COc1ccc2c(c1)c(C(=O)CN1CCOCC1)c(C)n2C	i
c1ccc(COc2cccc(CN3CCSCC3)c2)cc1	i
Cc1ccc(C(=O)Nc2nc(-c3ccc(F)cc3)cs2)o1	i
CCOc1ccc(S(=O)(=O)Nc2c(Cl)cccc2C(F)(F)F)c2cccnc12	i
CCN(CC)c1ccc(NC(=O)c2ccccc2Br)c(C)c1	i
CCn1cc(SCC(=O)Nc2ccccc2)c2ccccc21	i
COc1ccc(-c2csc(NC(=O)c3cc(=O)c4ccccc4o3)n2)cc1	i
c1ccc2c(c1)Nc1ccc3ccccc3c1S2	39%*
CSc1cccc(CN(C)C(=O)[C@H](N)CC(C)C)c1	i
SMILES	ST2 inh
CC(=O)c1ccc(NC2=C(N3CCCCC3)C(=O)c3ccccc3C2=O)cc1	59%*
N#Cc1nc(COc2ccccc2F)oc1N1CCCCC1	53%*
CNCC(=O)N1CCCN(CCCc2ccccc2)CC1	i
CN(C)c1nc(Cl)c(CN2CCCC(OCc3cccnc3)C2)s1 (centres undefined)	i
O=C(O)c1ccc2c(c1)C(=O)N(c1c[nH]c(=O)[nH]c1=O)C2=O	i
COc1ccc(Br)cc1C1N(c2cc(Cl)ccc2OC)C(=O)C2CCCN21 (centres undefined)	i
O=c1cc2cc(O)[nH]c(=O)c2c(O)[nH]1	47%*
COC(=O)C1=C(NC(=O)c2ccccc2F)CCS1	39%*
COc1ccccc1NC(=O)/C(=C\c1cccc([N+](=O)[O-])c1)NC(=O)c1cccs1	i
